Experimental data published in PubChem BioAssay (EPA / NIEHS).
Several values for one entry are separate records, joined by “and”; a condition that tells them apart may be missing. Equal entries are not always repeated. Some compounds were tested as several samples or in several runs, with calls that do not always agree. Activity calls are given as the source filed them. The calls were made as follows: active = hit-call score of the fitted dose curve at least 0.9, where 1 is the maximum; inactive = score below 0.9.

Key:
[1] = read-out: Matrix Metallopeptidase 1 (MMP1), MMP1 (gene 4312); assay: BSK_BF4T_MMP1: BioMAP Diversity Plus: BF4T Assay for Matrix Metallopeptidase 1 (MMP1) Biomarker Activity (AID 2284270); conditions: primary human bronchial epithelial cells with fibroblasts
Summary of the method: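 MMP-1 quantified by ELISA in primary human bronchial epithelial/dermal fibroblast co-cultures, 24 hours post-dosing, with DMSO as baseline; parallel sulforhodamine B staining (560 nm) tracks overt cytotoxicity.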

[2] = read-out: Matrix Metallopeptidase 3 (MMP3), MMP3 (gene 4314); assay: BSK_BF4T_MMP3: BioMAP Diversity Plus: BF4T Assay for Matrix Metallopeptidase 3 (MMP3) Biomarker Activity (AID 2284271); conditions: primary human bronchial epithelial cells with fibroblasts
Summary of the method: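 MMP-3 level read by ELISA after 24 h chemical exposure of bronchial epithelial cell/dermal fibroblast co-cultures, fitted upward relative to DMSO. Parallel cultures stained with 0.1% SRB after TCA fixation gauge overt cytotoxicity.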

[3] = read-out: Tissue plasminogen activator (tPA), PLAT (gene 5327); assay: BSK_BF4T_tPA: BioMAP Diversity Plus: BF4T Assay for Tissue plasminogen activator (tPA) Biomarker Activity (AID 2284272); conditions: primary human bronchial epithelial cells with fibroblasts
Summary of the method: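 tPA level quantified by ELISA at 24 h post-treatment in bronchial epithelial/dermal fibroblast co-cultures, gain of signal scored against DMSO baseline. Parallel cultures stained with 0.1% SRB (560 nm) to flag overt cytotoxicity.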

[4] = read-out: Plasminogen Activator Inhibitor-1 (PAI1), SERPINE1 (gene 5054); assay: BSK_BF4T_PAI1: BioMAP Diversity Plus: BF4T Assay for Plasminogen Activator Inhibitor-1 (PAI1) Biomarker Activity (AID 2284273); conditions: primary human bronchial epithelial cells with fibroblasts
Summary of the method: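 PAI-1 levels quantified by ELISA 24 h post-dosing in bronchial epithelial cell plus dermal fibroblast cultures. Signal gain referenced to DMSO baseline. Sulforhodamine B total-protein staining of parallel wells checked cytotoxicity.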

[5] = BSK_BF4T_SRB: Viability Assessment in the BioMAP Diversity Plus: BF4T Assay (AID 2284274); conditions: primary human bronchial epithelial cells with fibroblasts;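 as to AC50: measured 24 h after compound addition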
Summary of the method: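 Cytotoxicity measured as total protein: cells fixed with 10% TCA, stained with 0.1% SRB, read at 560 nm. Bronchial epithelial/dermal fibroblast co-culture, 24 h after dosing, with positive-direction fitting relative to DMSO.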

[6] = read-out: urokinase Plasminogen Activator (uPA), PLAU (gene 5328); assay: BSK_BF4T_uPA: BioMAP Diversity Plus: BF4T Assay for urokinase Plasminogen Activator (uPA) Biomarker Activity (AID 2284275); conditions: primary human bronchial epithelial cells with fibroblasts
Summary of the method: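 uPA levels measured by ELISA at 24 hours in BF4T cultures (bronchial epithelial cells plus dermal fibroblasts) and compared with DMSO; cytotoxicity tracked in parallel cultures by sulforhodamine B staining.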

[7] = read-out: Matrix Metallopeptidase 9 (MMP9), MMP9 (gene 4318); assay: BSK_BF4T_MMP9: BioMAP Diversity Plus: BF4T Assay for Matrix Metallopeptidase 9 (MMP9) Biomarker Activity (AID 2284276); conditions: primary human bronchial epithelial cells with fibroblasts
Summary of the method: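 MMP-9 levels were measured by ELISA after 24 h exposure of bronchial epithelial cell/dermal fibroblast co-cultures, with DMSO as baseline. Parallel cultures were stained with 0.1% SRB after TCA fixation, read at 560 nm, to flag overt cytotoxicity.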

[8] = read-out: Interferon-inducible T-cell alpha chemoattractant (ITAC), CXCL11 (gene 6373); assay: BSK_BE3C_ITAC: BioMAP Diversity Plus: BE3C Assay for Interferon-inducible T-cell alpha chemoattractant (ITAC) Biomarker Activity (AID 2284279); conditions: primary human bronchial epithelial cells
Summary of the method: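 Steps: dose human bronchial epithelial cells with chemical; incubate 24 h; measure I-TAC by ELISA; fit endpoint in positive direction against DMSO control. Cytotoxicity was checked in parallel cultures by SRB staining at harvest.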

[9] = read-out: Epidermal growth factor receptor (EGFR), EGFR (gene 1956); assay: BSK_BE3C_EGFR: BioMAP Diversity Plus: BE3C Assay for Epidermal growth factor receptor (EGFR) Biomarker Activity (AID 2284281); conditions: primary human bronchial epithelial cells
Summary of the method: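 Human primary bronchial epithelial cells were exposed to compound for 24 h, and cell-surface EGFR was then quantified by ELISA. Activity was fitted in the positive direction against the DMSO vehicle baseline.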

[10] = read-out: KRT18 (gene 3875); assay: BSK_BE3C_Keratin818: BioMAP Diversity Plus: BE3C Assay for Keratin 818 Biomarker Activity (AID 2284282); conditions: primary human bronchial epithelial cells
Summary of the method: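 ELISA readout of Keratin 8/18 in human primary bronchial epithelial cultures after 24 h chemical exposure, DMSO baseline. Parallel SRB staining (0.1%, TCA-fixed, 560 nm) served as cytotoxicity check.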

Measured: AC50

O=C(O)CCC(F)(F)C(F)(F)C(F)(F)C(F)(F)C(F)(F)C(F)(F)F
inactive: [1] | [2] | [3] | [4] | [5] | [6] | [7] | [8] | [9] | [10]

O=S(=O)(O)C(F)(F)C(F)(F)C(F)(F)C(F)(F)C(F)(F)C(F)(F)C(F)(F)C(F)(F)C(F)(F)C(F)(F)F
active: [3] 2.39 µM | [8] 21.8 µM | [10] 21 µM and 18 µM
inactive: [1] | [2] | [3] | [4] | [5] | [6] | [7] | [8] | [9]

CN(Cc1cnc2nc(N)nc(N)c2n1)c1ccc(C(=O)N[C@@H](CCC(=O)O)C(=O)O)cc1
inactive: [1] | [2] | [3] | [4] | [5] | [6] | [7] | [8] | [9] | [10]

Oc1c(Cl)cc(Cl)cc1Sc1cc(Cl)cc(Cl)c1O
active: [8] 3.3 µM and 3.57 µM | [9] 4.89 µM and 4.9 µM | [10] 9.64 µM and 7.03 µM

O=P(O)(O)CCC(F)(F)C(F)(F)C(F)(F)C(F)(F)C(F)(F)C(F)(F)F
inactive: [1] | [2] | [3] | [4] | [5] | [6] | [7] | [8] | [9] | [10]
active: [3] 14.6 µM

O=C1NS(=O)(=O)c2ccccc21
inactive: [8] | [9] | [10]

Oc1ccc(Cc2ccccc2O)cc1
inactive: [8] | [9] | [10]

CCCCCCCCCCCC
active: [8] 8.03 µM and 6.71 µM | [9] 5.07 µM | [10] 5.09 µM
inactive: [9] | [10]

C=CC(=O)OCCC(F)(F)C(F)(F)C(F)(F)C(F)(F)C(F)(F)C(F)(F)C(F)(F)C(F)(F)F
inactive: [1] | [2] | [3] | [4] | [5] | [6] | [7] | [8] | [9] | [10]

O=C(CC(=O)C(F)(F)C(F)(F)C(F)(F)F)c1cccs1
active: [1] 19.3 µM and 17 µM | [2] 37.6 µM and 25.2 µM | [3] 30 µM | [4] 16.9 µM and 15.5 µM | [5] 23.9 µM and 26.7 µM | [6] 46.4 µM and 35.8 µM | [7] 28.8 µM and 22.4 µM | [8] 24.7 µM and 24.1 µM | [9] 30 µM and 20.5 µM | [10] 10.8 µM and 14.7 µM

O=C(O)CCC(F)(F)C(F)(F)C(F)(F)C(F)(F)C(F)(F)F
inactive: [1] | [2] | [3] | [4] | [5] | [6] | [7] | [8] | [9] | [10]

O=C(O)C(F)(F)OC(F)(F)C(F)(F)OC(F)(F)C(F)(F)OC(F)(F)C(F)(F)C(F)(F)C(F)(F)F
active: [2] 14.4 µM and 8.19 µM | [3] 8.23 µM and 8.02 µM | [4] 19.1 µM and 16.2 µM | [6] 14.6 µM | [7] 11.2 µM and 8.88 µM | [8] 5.77 µM and 5.71 µM | [10] 3.28 µM and 2.7 µM
inactive: [1] | [5] | [6] | [9]

OCC(F)(F)C(F)(F)C(F)(F)C(F)(F)C(F)(F)C(F)(F)C(F)(F)C(F)(F)C(F)(F)C(F)(F)C(F)(F)F
inactive: [1] | [2] | [3] | [4] | [5] | [6] | [7] | [8] | [9] | [10]

CN(CCO)S(=O)(=O)C(F)(F)C(F)(F)C(F)(F)C(F)(F)C(F)(F)C(F)(F)C(F)(F)C(F)(F)F
inactive: [1] | [2] | [3] | [4] | [5] | [6] | [7] | [8] | [9] | [10]

O=P(O)(O)CCC(F)(F)C(F)(F)C(F)(F)C(F)(F)C(F)(F)C(F)(F)C(F)(F)C(F)(F)F
inactive: [1] | [2] | [3] | [4] | [5] | [6] | [7] | [8] | [9] | [10]
active: [3] 19.2 µM
